The whole screen tested about 69,000 compounds, of which about 8,600 (12%) showed an effect of 50% or more. Many of the other results were omitted from the sample, so strong results are more common in it than they were.
Tested on: Plasmodium berghei
Test: Screen against P. berghei liver stage (PbLuc), transformed with Luciferase, at 10uM
Format: functional, HepG2
Conditions: tested at 10 uM

Point of comparison: `Cc1cc(-c2cnc(N3CCSCC3)nc2-c2ccc(C)s2)on1`, INHIBITION 47.1%. Against it:
- CCN1CC(C(=O)NCc2ccnc(-n3cccn3)c2)CC1=O (stereo not given) — lower, -12.33%
- CCOC(C)c1nccn1Cc1c(C)noc1C (stereo not given) — lower, 3.19%
- Cc1cc(C(F)(F)F)nc(C2(C)CCCN2CC(N)=O)n1 (stereo not given) — lower, 14.385%
- c1cncc(-n2cnnc2CCCN2CCOCC2)c1 — lower, 3.69%
- CN1CCN(Cc2cccnc2)C2(CCN(Cc3ccoc3)C2)C1=O (stereo not given) — lower, -24.9%
- COCCC(=O)NC1CCN(CC2(c3cccc(F)c3)CCCC2)CC1 — lower, 12.3%
- Cc1ccc(NC(=O)[C@H]2C[C@H](C(=O)O)CN(CC(C)C)C2)cn1 — lower, 11.2%
- Nc1nc(NCCO)cc(N2CCc3c([nH]c4ccccc34)C2)n1 — higher, 78.5%
- CCc1ncc2c(n1)CN(c1cc(NCCO)nc(N)n1)C2 — lower, -63.2%
- CC(C)Cc1ncc2c(n1)CN(c1cc(NCCO)nc(N)n1)C2 — lower, 27.7%
- COc1ccc2[nH]c3c(c2c1)CN(c1cc(NCCO)nc(N)n1)CC3 — higher, 54.8%
- CC(C)(C)c1ncc2c(n1)CN(c1cc(NCCO)nc(N)n1)C2 — lower, 3.84%
- COc1ccc(F)c(-c2cc(NCCO)nc(N)n2)c1 — lower, -76.6%
- C[C@@H]1C[C@H]2CN(C(=O)c3ccncn3)C[C@H]2O1 — lower, -0.813%
- CN1[C@@H](C(=O)NCC2CC2)C[C@@H]2CN(Cc3ccoc3)C[C@@H]21 — lower, 1.34%
- N#CC(NC(=O)CC(F)(F)F)c1ccsc1 (stereo not given) — lower, -3.68%
- COc1cccc(C=CCCN2CCN(S(C)(=O)=O)CC2)c1 — lower, -104%
- CCN1CCN(c2ncc(-c3cc(C)no3)c(-c3ccoc3C)n2)CC1 — higher, 48.9%
- Cc1cc(-c2cnc(N3CCCC3)nc2-c2ccc(C)s2)on1 — lower, 32.3%
- CCN1CCN(c2ncc(-c3cc(C)no3)c(-c3ccco3)n2)CC1 — lower, 11.5%
- Cc1cc(-c2cnc(N3CCN(C)CC3)nc2-c2ccc(C)s2)on1 — higher, 69.4%
- CCN1CCN(c2ncc(-c3cc(C)no3)c(-c3ccc(C)s3)n2)CC1 — higher, 57.4%
- Cc1cc(-c2cnc(N3CCOCC3)nc2-c2ccc(C)s2)on1 — higher, 53%
- Cc1nc(CN2CCCC(N(C)CCOCC(F)(F)F)C2)no1 (stereo not given) — lower, -13.5%
- c1cc(COc2ccc(CNC3CCc4ncnn4C3)cc2)ccn1 (stereo not given) — lower, -1.76%
- CS(=O)(=O)CC1(CNc2c(C#N)cnc3ccc(Cl)cc23)CC1 — lower, -14.1%
- CS(=O)(=O)c1cn[nH]c1C1CCCCN1C(=O)c1ccsc1 (stereo not given) — lower, -69.5%
- CN1C(=O)CCC12CCC(NC(=O)NCc1cccnc1)CC2 (stereo not given) — lower, 28.5%
- O=S(=O)(c1ccccc1)N1CCN(Cc2ccc(F)cc2Br)CC1 — lower, 33.1%
- O=S(=O)(N1CCCCCC1)N1CCN(Cc2ccc(F)cc2Br)CC1 — higher, 71.2%
- CS(=O)(=O)N1CCN(Cc2ccc(F)cc2Br)CC1 — lower, 35.4%
- CN1C(=O)CC(C(=O)O)C12CCN(c1ccc3cccc(Cl)c3n1)CC2 (stereo not given) — lower, -0.273%
- CCC1=N[C@@]2(CC[C@@H]3CN(CC(C)C)C[C@@H]32)C(=O)N1 — lower, 24.9%
- COc1ccc(C2SCC(=O)Nc3ccsc32)cc1OC (stereo not given) — lower, 3.68%
- COc1cc(OC)cc(C2SCC(=O)Nc3ccsc32)c1 (stereo not given) — lower, 3.68%
- COc1cc(C2SCC(=O)Nc3ccsc32)cc(OC)c1O (stereo not given) — lower, 43.7%
- COc1ccc(C2SCC(=O)Nc3ccsc32)cc1 (stereo not given) — higher, 67.9%
- COC(=O)c1ccc(C2SCC(=O)Nc3ccsc32)cc1 (stereo not given) — higher, 78.1%
- O=C1CSC(c2ccsc2)c2sccc2N1 (stereo not given) — lower, 20.5%
- COc1cc(C2SCC(=O)Nc3ccsc32)cc(OC)c1OC (stereo not given) — lower, 29.4%
- O=C1CSC(c2ccc(O)cc2)c2sccc2N1 (stereo not given) — higher, 88.1%
- COc1cccc(C2SCC(=O)Nc3ccsc32)c1 (stereo not given) — lower, 3.68%
- COCC1CC2(CCN(Cc3nc(C)cs3)CC2)CO1 (stereo not given) — lower, 14.9%
- COc1cc(C(=O)NC(CC(=O)O)c2cccs2)cc(OC)c1C (stereo not given) — lower, 5.03%
- COc1ccc(C2=NOC(CC#N)C2)cc1 (stereo not given) — lower, 45.8%
- Cc1cc(C)n(CC2CCCN2C(=O)CCNc2ncccn2)n1 (stereo not given) — lower, -9.4%
- NC(=O)C1(CNC(=O)CCc2ccc(Cl)s2)CCOCC1 — lower, 13.8%
- O=C(CCCN1CCCCC1)NC(C(=O)O)c1cccc(F)c1 (stereo not given) — lower, -20%
- CN(C)C(=O)COC1COC2(CCN(S(C)(=O)=O)CC2)C1 (stereo not given) — lower, 37%
- CCn1cc2[nH]c(OC)c(CNC(=O)CCC3CCCC3)cc-2c1=O — lower, 34.4%
- COc1ccc(C(C)(C)C)cc1CN1CCn2c(CO)nnc2C1 — higher, 48.4%
- CCn1cc(NC(=O)C2CCN(Cc3noc(C4CC4)n3)CC2)cn1 — lower, 18.2%
- O=C(CCN1C(=O)CCC1=O)Nc1cnn(-c2ccccc2Cl)c1 — lower, 28.5%
- CC(C)N(C)C(=O)c1ccc(Cl)c(NC(=O)CCN2C(=O)CCC2=O)c1 — lower, 35.2%
- O=C(CCN1C(=O)CCC1=O)Nc1ccc(Oc2ccc(Cl)cc2)nc1 — higher, 51.1%
- O=C(CCN1C(=O)CCC1=O)Nc1ccc(OCC(F)(F)F)nc1 — lower, 39.4%
- O=C(CCN1C(=O)CCC1=O)Nc1ccc(Cl)cc1 — higher, 67.2%
- CC(C)OCC(=O)Nc1ccc(Oc2ccc3c(c2)OCO3)nc1 — lower, 29.9%
- COC1CCN(C(=O)NCC(N)=O)CC(=O)N(C)c2ccccc21 (stereo not given) — lower, 16.2%
- Cc1cnn(CC2CN(Cc3cccnc3)CCO2)c1 (stereo not given) — lower, -7.81%
- COC(=O)CN1CCCn2nc(CCC(=O)N3CCCC3)cc2C1 — lower, 32.4%
- CC(=O)N1CC(C)CN(C(=O)c2cnccn2)c2ccccc21 (stereo not given) — higher, 60.7%
- CC(=O)N1CC(C)CN(C(=O)c2cccnc2C)c2ccccc21 (stereo not given) — lower, -9.8%
- CC1CN(C)c2ccccc2N(C(=O)c2c[nH]c(C(C)C)n2)C1 (stereo not given) — lower, 29.6%
- CC(C)c1cc(COCCC(=O)O)no1 — lower, 44.1%
- Cc1ccc(-n2cc(CN3CCN(C)[C@@H]4CS(=O)(=O)C[C@@H]43)cn2)cc1 — lower, 29.1%
- CN1CCN(C(=O)NCCc2ccc(F)cc2)[C@H]2CS(=O)(=O)C[C@H]21 — higher, 52.2%
- CN1CCN(Cc2cnn(-c3ccc(F)cc3)c2)[C@H]2CS(=O)(=O)C[C@H]21 — higher, 69.8%
- COc1ccc(CNC(=O)N2CCN(C)[C@@H]3CS(=O)(=O)C[C@@H]32)cc1 — lower, 0.891%
- CN1CCN(Cc2nc3ccccc3[nH]2)[C@H]2CS(=O)(=O)C[C@H]21 — lower, -1.64%
- Cc1cccc(-n2cc(CN3CCN(C)[C@@H]4CS(=O)(=O)C[C@@H]43)cn2)c1 — lower, 4.41%
- CN1CCN(Cc2cnn(-c3ccccc3Cl)c2)[C@H]2CS(=O)(=O)C[C@H]21 — lower, -54.8%
- COc1ccccc1-n1cc(CN2CCN(C)[C@@H]3CS(=O)(=O)C[C@@H]32)cn1 — higher, 50.1%
- COc1ccc(CCNC(=O)N2CCN(C)[C@@H]3CS(=O)(=O)C[C@@H]32)cc1 — lower, 31.9%

Source: ChEMBL document CHEMBL4513216, “Probing the Open Global Health Chemical Diversity Library for Multistage-Active Starting Points for Next-Generation Antimalarials” (ACS Infect Dis, 2020)
